This is part of a sample that, as a whole, favours compounds with a hit. Of some 83,000 tested, about 20% had one in any assay.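 A percent growth of 40 corresponds to 60% growth inhibition; 0 means no net growth; -100 means all cells died. Active threshold: below 10.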 Calls of active or inactive are those of the source.
How the values were obtained:
Assay in all cases: NCI-60 one-dose screen, 48 h (100 = growth as untreated, 0 = no growth, -100 = all killed)
Settings in all cases: 10 µM unless noted
RPMI-8226 leukemia = tested on: RPMI-8226 leukemia
OVCAR-8 ovarian = tested on: OVCAR-8 ovarian
OVCAR-5 ovarian = tested on: OVCAR-5 ovarian
OVCAR-4 ovarian = tested on: OVCAR-4 ovarian
SK-OV-3 ovarian = tested on: SK-OV-3 ovarian
IGROV1 ovarian = tested on: IGROV1 ovarian
OVCAR-3 ovarian = tested on: OVCAR-3 ovarian
HS 578T breast = tested on: HS 578T breast
NCI/ADR-RES ovarian = tested on: NCI/ADR-RES ovarian
T-47D breast = tested on: T-47D breast
BT-549 breast = tested on: BT-549 breast
MDA-MB-435 melanoma = tested on: MDA-MB-435 melanoma
SW-620 colon = tested on: SW-620 colon
MCF7 breast = tested on: MCF7 breast
HCT-116 colon = tested on: HCT-116 colon
HCC-2998 colon = tested on: HCC-2998 colon
KM12 colon = tested on: KM12 colon

Measured: growth

COC1=CC=CC2(OC)C3(O)CCCc4cccc(c43)N3C(=O)COC132 (stereo unspecified)
inactive: RPMI-8226 leukemia 92.4% | OVCAR-8 ovarian 99.2% | OVCAR-5 ovarian 104% | OVCAR-4 ovarian 96.6% | SK-OV-3 ovarian 107% | IGROV1 ovarian 94.7% | OVCAR-3 ovarian 109% | HS 578T breast 93.7% | NCI/ADR-RES ovarian 101% | T-47D breast 97.7% | BT-549 breast 103% | MDA-MB-435 melanoma 103% | SW-620 colon 103% | MCF7 breast 96.3% | HCT-116 colon 89.7% | HCC-2998 colon 103% | KM12 colon 105%

COc1ccc2nc(-c3ccc(Cl)cc3)cc(-c3nnc(SCC(=O)Nc4ccc(/C(C)=N\O)cc4)o3)c2c1
inactive: RPMI-8226 leukemia 18.4% | OVCAR-5 ovarian 81.1% | SK-OV-3 ovarian 87.5% | IGROV1 ovarian 60.2% | OVCAR-3 ovarian 36.8% | HS 578T breast 64.8% | T-47D breast 41.7% | BT-549 breast 25.4% | MDA-MB-435 melanoma 16.4% | HCC-2998 colon 82% | KM12 colon 30.9%
active: OVCAR-8 ovarian 0.357% | OVCAR-4 ovarian -56.1% | NCI/ADR-RES ovarian 1.11% | SW-620 colon 3.98% | MCF7 breast 7.93% | HCT-116 colon 2.59%

Cn1cc(-c2ccc3c(c2)ncn3-c2ccc(CC(=O)Nc3cc(C(C)(C)C)on3)cc2)cn1
active: SK-OV-3 ovarian 7.18% | IGROV1 ovarian -27.7% | HS 578T breast -7.52%
inactive: RPMI-8226 leukemia 76.8% | OVCAR-8 ovarian 41.4% | OVCAR-5 ovarian 22.8% | OVCAR-4 ovarian 12.3% | OVCAR-3 ovarian 32.4% | NCI/ADR-RES ovarian 38.7% | T-47D breast 35.5% | BT-549 breast 31.5% | MDA-MB-435 melanoma 34.8% | SW-620 colon 33.7% | MCF7 breast 26.9% | HCT-116 colon 16.6% | HCC-2998 colon 76.3% | KM12 colon 16.3%

C=C1C(=O)O[C@H]2[C@H]1CC/C(COC(=O)c1cc3ccccc3o1)=C\CC[C@@]1(C)O[C@@H]21
inactive: SK-OV-3 ovarian 97.2% | NCI/ADR-RES ovarian 14.2% | HCC-2998 colon 61.6% | KM12 colon 26.7%
active: RPMI-8226 leukemia -23.7% | OVCAR-8 ovarian -12.6% | OVCAR-5 ovarian -18.8% | OVCAR-4 ovarian -10.5% | IGROV1 ovarian -40.1% | OVCAR-3 ovarian -87.4% | HS 578T breast -4.65% | T-47D breast -48% | BT-549 breast -32.5% | MDA-MB-435 melanoma -35.1% | SW-620 colon -58.2% | MCF7 breast -31.8% | HCT-116 colon -84.1%

NCCN1CCNCC1
inactive: RPMI-8226 leukemia 79.2% | OVCAR-8 ovarian 112% | OVCAR-5 ovarian 94% | OVCAR-4 ovarian 100% | SK-OV-3 ovarian 101% | IGROV1 ovarian 104% | OVCAR-3 ovarian 109% | HS 578T breast 98% | NCI/ADR-RES ovarian 102% | T-47D breast 86.2% | BT-549 breast 130% | MDA-MB-435 melanoma 105% | SW-620 colon 103% | MCF7 breast 96.6% | HCT-116 colon 105% | HCC-2998 colon 94.3% | KM12 colon 109%

Nc1cc(N)c(S(=O)(=O)O)cc1N=Nc1cc([N+](=O)[O-])ccc1O
inactive: RPMI-8226 leukemia 98.8% | OVCAR-8 ovarian 99.5% | OVCAR-5 ovarian 108% | OVCAR-4 ovarian 109% | SK-OV-3 ovarian 93.8% | IGROV1 ovarian 106% | OVCAR-3 ovarian 113% | HS 578T breast 103% | NCI/ADR-RES ovarian 106% | T-47D breast 97.2% | BT-549 breast 105% | MDA-MB-435 melanoma 112% | SW-620 colon 108% | MCF7 breast 94.7% | HCT-116 colon 94% | HCC-2998 colon 109% | KM12 colon 106%

C#C[C@@]1(O)[C@@H](CO)O[C@@H](n2cc(I)c3c(N)ncnc32)[C@@H]1O
inactive: OVCAR-5 ovarian 20.6% | OVCAR-4 ovarian 20.4% | MDA-MB-435 melanoma 14.6%
active: RPMI-8226 leukemia 5.83% | OVCAR-8 ovarian -19.4% | SK-OV-3 ovarian -28.3% | IGROV1 ovarian -34.9% | OVCAR-3 ovarian -17.8% | HS 578T breast -15.5% | NCI/ADR-RES ovarian -4.5% | T-47D breast -21.1% | BT-549 breast -13.2% | SW-620 colon 0.663% | MCF7 breast 1.73% | HCT-116 colon 0.762% | HCC-2998 colon -35.3% | KM12 colon 9.88%

COc1cc([C@H](C)c2ccc3ccccc3c2)cc(OC)c1OC
active: OVCAR-3 ovarian -19.7% | MDA-MB-435 melanoma 0.308% | HCT-116 colon 6.72%
inactive: RPMI-8226 leukemia 15.9% | OVCAR-8 ovarian 23.2% | OVCAR-5 ovarian 62.1% | OVCAR-4 ovarian 40.6% | SK-OV-3 ovarian 31% | IGROV1 ovarian 36% | HS 578T breast 30.2% | NCI/ADR-RES ovarian 17.9% | T-47D breast 42.2% | BT-549 breast 39.1% | SW-620 colon 28.5% | MCF7 breast 14.8% | HCC-2998 colon 26.5% | KM12 colon 19.6%

CCN(CC)c1ccc2c(c1)Oc1nc(N)c(C#N)c(N)c1C2Sc1ccc(OC)cc1 (stereo unspecified)
active: RPMI-8226 leukemia -28.3% | OVCAR-8 ovarian 5.24% | IGROV1 ovarian -3.83% | OVCAR-3 ovarian -15.1% | BT-549 breast -0.405% | MDA-MB-435 melanoma -26.8% | SW-620 colon -8.27% | MCF7 breast 0.303% | HCT-116 colon 2.7% | HCC-2998 colon -49.2% | KM12 colon -33%
inactive: OVCAR-5 ovarian 51.9% | OVCAR-4 ovarian 46.2% | SK-OV-3 ovarian 34% | HS 578T breast 19.7% | NCI/ADR-RES ovarian 46.9% | T-47D breast 51.8%

NS(=O)(=O)c1ccc(N2Cc3cc(Cl)ccc3OC3=C2C(=O)N(CC2CCCCC2)C3=O)cc1
inactive: SK-OV-3 ovarian 60% | HS 578T breast 14.5%
active: RPMI-8226 leukemia -30% | OVCAR-8 ovarian -71.9% | OVCAR-5 ovarian -88.7% | OVCAR-4 ovarian -95.3% | IGROV1 ovarian -47.6% | OVCAR-3 ovarian -89.6% | NCI/ADR-RES ovarian 4.6% | T-47D breast -55.3% | BT-549 breast -76.4% | MDA-MB-435 melanoma -73.9% | SW-620 colon -77.5% | MCF7 breast -71.5% | HCT-116 colon -85.6% | HCC-2998 colon -72.9% | KM12 colon 4.52%

Cc1nccc2c3ccc(OCc4cn(-c5ccc(Cl)cc5)nn4)cc3n(CC(C)C)c12
inactive: OVCAR-8 ovarian 25.2% | OVCAR-5 ovarian 44.2% | OVCAR-4 ovarian 30.5% | SK-OV-3 ovarian 24.2% | IGROV1 ovarian 44.4% | OVCAR-3 ovarian 35.3% | HS 578T breast 38.8% | NCI/ADR-RES ovarian 14.1% | T-47D breast 14% | BT-549 breast 28.3% | MDA-MB-435 melanoma 30.6% | SW-620 colon 24.4% | MCF7 breast 13% | HCT-116 colon 10.8% | HCC-2998 colon 31.2% | KM12 colon 19.3%
active: RPMI-8226 leukemia -35.1%

O=c1[nH]c2ccccc2cc1-c1nc2ccncc2[nH]1
active: RPMI-8226 leukemia -0.575%
inactive: OVCAR-8 ovarian 88.7% | OVCAR-5 ovarian 112% | OVCAR-4 ovarian 85.5% | SK-OV-3 ovarian 90.5% | IGROV1 ovarian 84.2% | OVCAR-3 ovarian 90.9% | HS 578T breast 76.1% | NCI/ADR-RES ovarian 108% | T-47D breast 77.8% | BT-549 breast 91.3% | MDA-MB-435 melanoma 82.8% | SW-620 colon 88.4% | MCF7 breast 57.2% | HCT-116 colon 63.2% | HCC-2998 colon 93.3% | KM12 colon 22.8%

c1ccc2c3c([nH]c2c1)C(c1ccc(C2NCCc4c2[nH]c2ccccc42)cc1)NCC3 (stereo unspecified)
active: RPMI-8226 leukemia -40.3% | OVCAR-8 ovarian -41.4% | OVCAR-3 ovarian -65.3% | HS 578T breast -16.8% | T-47D breast -59% | MDA-MB-435 melanoma -91.6% | SW-620 colon -80% | MCF7 breast -81.2% | HCT-116 colon -91.7% | HCC-2998 colon -64.8% | KM12 colon -62%
inactive: OVCAR-5 ovarian 77% | OVCAR-4 ovarian 23.5% | SK-OV-3 ovarian 49.1% | IGROV1 ovarian 25.8% | NCI/ADR-RES ovarian 63.1% | BT-549 breast 86.9%

Cc1ccc(C2CC(c3ccc(Nc4nc(NCCO)nc(NCCO)n4)cc3)=NN2c2ccc(Cl)cc2)cc1 (stereo unspecified)
inactive: RPMI-8226 leukemia 47.5% | OVCAR-8 ovarian 66% | OVCAR-5 ovarian 99% | OVCAR-4 ovarian 63.9% | SK-OV-3 ovarian 98.6% | IGROV1 ovarian 82.6% | OVCAR-3 ovarian 45.7% | HS 578T breast 72.8% | NCI/ADR-RES ovarian 80.4% | T-47D breast 53.1% | BT-549 breast 79% | MDA-MB-435 melanoma 61.5% | SW-620 colon 80.4% | MCF7 breast 27.6% | HCT-116 colon 41.2% | HCC-2998 colon 64.1% | KM12 colon 52.4%

Cc1ccc(C(=O)O)o1
inactive: RPMI-8226 leukemia 114% | OVCAR-8 ovarian 108% | OVCAR-5 ovarian 105% | OVCAR-4 ovarian 100% | SK-OV-3 ovarian 101% | IGROV1 ovarian 102% | OVCAR-3 ovarian 103% | HS 578T breast 118% | NCI/ADR-RES ovarian 101% | T-47D breast 102% | BT-549 breast 97.9% | MDA-MB-435 melanoma 108% | SW-620 colon 107% | MCF7 breast 105% | HCT-116 colon 96.1% | HCC-2998 colon 102% | KM12 colon 96.9%

CCCCCCCc1n(Cc2ccc3ccccc3c2)c2ccccc2[n+]1Cc1ccc2ccccc2c1
active: RPMI-8226 leukemia -53% | OVCAR-8 ovarian -69.8% | OVCAR-5 ovarian -83.7% | OVCAR-4 ovarian -62.5% | SK-OV-3 ovarian -91.7% | IGROV1 ovarian -67.5% | OVCAR-3 ovarian -86.7% | HS 578T breast -42.7% | NCI/ADR-RES ovarian -35% | T-47D breast -74.2% | BT-549 breast -86.6% | MDA-MB-435 melanoma -92.3% | SW-620 colon -80% | MCF7 breast -64.7% | HCT-116 colon -84.6% | HCC-2998 colon -61.2% | KM12 colon -74.9%

Cc1[nH]c(N=Nc2ccccc2)nc1N=Nc1ccccc1
active: RPMI-8226 leukemia -2.66% | IGROV1 ovarian -22.8% | NCI/ADR-RES ovarian 0.979%
inactive: OVCAR-8 ovarian 14.7% | OVCAR-5 ovarian 18.8% | OVCAR-4 ovarian 30.3% | SK-OV-3 ovarian 39% | OVCAR-3 ovarian 33.2% | HS 578T breast 61.5% | T-47D breast 30.5% | BT-549 breast 37.7% | MDA-MB-435 melanoma 37.1% | SW-620 colon 31.7% | MCF7 breast 15.3% | HCT-116 colon 11.1% | HCC-2998 colon 26.3% | KM12 colon 35.1%

COC(=O)c1nc(-c2ccccc2)oc1S(=O)(=O)n1nc(C)cc1N
inactive: RPMI-8226 leukemia 53.2% | OVCAR-8 ovarian 95.3% | OVCAR-5 ovarian 103% | OVCAR-4 ovarian 104% | SK-OV-3 ovarian 106% | IGROV1 ovarian 61% | OVCAR-3 ovarian 20.4% | HS 578T breast 93.6% | NCI/ADR-RES ovarian 101% | T-47D breast 22.5% | BT-549 breast 69.8% | MDA-MB-435 melanoma 79.6% | MCF7 breast 60.2% | HCT-116 colon 67.9% | HCC-2998 colon 115% | KM12 colon 96.3%
active: SW-620 colon 6.13%
